± gives the standard deviation of the averaged measurements. The full ranking holds about 1,900 compounds; the median of “CD40L-induced NF-kB luciferase activity, plate-corrected, relative to DMSO (0) and IKK inhibitor VII (-100) controls” is about 0.032, and the lowest 2% start at about -26. Shown is part of a subset that was picked to be rich in the lowest values.
test system: BL2-NFkB-Luc; assay: CD40L-induced NF-kB luciferase activity, plate-corrected, relative to DMSO (0) and IKK inhibitor VII (-100) controls (% normalized activity); higher = more NF-kB reporter activity (less inhibition); details: 9.4 µM; stimulus: tCD40L 64 ng/ml; 4.5 h
Method: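 BL2 B cells with a stable NF-kB response-element luciferase reporter (BL2-NFkB-Luc), 384-well. Cells were pre-incubated with compound at 9.4 uM for 1 h at 37 C, then stimulated with 64 ng/ml trimerized CD40L for 4.5 h; luciferase was read with Steady-Glo. Signal was normalised per plate in Genedata (median DMSO neutral control = 0, median IKK inhibitor VII at 50 uM = -100) with Assay Median plate-pattern correction; duplicate plates.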

Compound	CD40L-induced NF-kB luciferase activity
CN(C)[C@@H]1C(=O)C(C(N)=O)C(=O)[C@@]2(O)C(=O)C3C(=O)c4c(O)cccc4[C@@](C)(O)[C@H]3[C@H](O)[C@@H]12 (stereo partly drawn)	0.102 ± 0.97
CN1[C@@H]2CC[C@H]1CC(OC(=O)C1C=Nc3ccccc31)C2 (stereo partly drawn)	-2.21 ± 6.7
CCCC(=O)OCC[N+](C)(C)C	-5.48 ± 4.7
O=C1C=Cc2ccccc2C1=O	4.88 ± 5.5
C[C@@H]1O[C@@H](O[C@H]2C[C@@H](O)[C@]3(CO)[C@H]4[C@H](O)C[C@]5(C)[C@@H](C6COC(=O)C6)CC[C@]5(O)[C@@H]4CC[C@]3(O)C2)[C@H](O)[C@H](O)[C@H]1O (stereo partly drawn)	2.54 ± 3.8
CN1C2CCC1CC(OC(=O)c1ccc(Cl)cc1)C2 (stereo not drawn)	-2.24 ± 2.5
COc1cc([C@@H]2c3cc4c(cc3[C@H](O)[C@H]3COC(=O)[C@H]23)OCO4)cc(OC)c1OC	-50.7 ± 3
CC12CC[C@H]3[C@@H](CCC4(O)C[C@H](O)CCC34C=NNC(=O)Cc3ccccc3)C1(O)CCC2C1=CC(=O)OC1 (stereo partly drawn)	-1.26 ± 0.48
O=C1CSC2N1CCNC21CCCCC1 (stereo not drawn)	-1.57 ± 5.5
CC(C)(C)NCC(O)c1cc(Cl)c(N)c(Cl)c1 (stereo not drawn)	-3.51 ± 17
COc1ccc(CCN2CCC(Nc3nc4ccccc4n3Cc3ccc(F)cc3)CC2)cc1	-4.18 ± 3.9
O=C1C(=O)c2ccccc2-c2ccccc21	-94.61 ± 0.41
CC[C@H]1CN2CCc3cc(OC)c(OC)cc3[C@@H]2C[C@@H]1C[C@H]1NCCc2cc(OC)c(OC)cc21	-93.93 ± 0.21
CN[C@H](C)[C@H](O)c1ccccc1	-2.12 ± 1.3
CCC1(c2ccccc2)C(=O)N(COC)C(=O)N(COC)C1=O	-30.1 ± 1.2
CCCC[N+]1(C)[C@@H]2CC(OC(=O)[C@H](CO)c3ccccc3)C[C@H]1[C@@H]1O[C@@H]12 (stereo partly drawn)	-0.479 ± 2.2
C[C@H]1OC[C@@H](C[N+](C)(C)C)O1	-0.99 ± 1.9
C[C@@H]1O[C@@H](O[C@H]2C[C@@H](O)[C@]3(CO)[C@H]4[C@H](O)C[C@]5(C)[C@@H](C6=CC(=O)OC6)CC[C@]5(O)[C@@H]4CC[C@]3(O)C2)[C@H](O)[C@H](O)[C@H]1O	-78.94 ± 0.33
Cc1ccc2c(c1)C1CN(C)CCC1N2C(=O)Nc1cccc(Cl)c1 (stereo not drawn)	-6.16 ± 2.1
COc1ccc(OCC(=O)N2c3ccc(C)cc3C3CN(C)CCC32)cc1 (stereo not drawn)	0.261 ± 0.6
CC(C)C[C@H]1C(=O)N2CCC[C@H]2[C@]2(O)O[C@](NC(=O)[C@@H]3C=C4c5cccc6[nH]c(Br)c(c56)CC4N(C)C3)(C(C)C)C(=O)N12 (stereo partly drawn)	3.22 ± 1.5
C[C@]12CCC(=O)C=C1CCC1C2CC[C@@]2(C)C1CC[C@@]2(O)CC#N (stereo partly drawn)	-0.607 ± 3.7
CC(C)C[C@H](NC(=O)[C@@H]1CCCN1C(=O)[C@@H](N)Cc1ccc(O)cc1)C(=O)NCC(N)=O	-28.7 ± 4.1
c1ccc2c3c([nH]c2c1)CNCC3	-0.0865 ± 4.1
COc1ccc(CN2CC3CC(C2)c2cccc(=O)n2C3)cc1OC (stereo not drawn)	-5.62 ± 3.4
CCN(CC)C(=O)N[C@H]1C[C@@H]2c3cccc4[nH]cc(c34)C[C@H]2N(C)C1	-15 ± 8.3
c1ccc2c(c1)[nH]c1cnccc12	-5 ± 7.4
CC12CN3CC(C)(CN(C1)C3c1cccs1)C2O (stereo not drawn)	-2.02 ± 2.9
